Assay [1] is described as follows: reducers of endogenous Her2 protein level, primary screen, SKBR3 breast tumor cells, AlphaScreen, ATP viability (AID 461;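 active = Her2 level under about 52% in both replicate screens, with viability over 70% of control, limit read from the data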;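 for Her2 level: lower value means less Her2 protein in the cells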;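 for viability: percent of carrier control wells set as 100% viability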). As to conditions: 18-24 h, measured here: SKBR3 viability, ATP luminescence, at 10 µM.
Assay [2] addresses Receptor tyrosine-protein kinase erbB-2 (Homo sapiens) (UniProt P04626). Described as above. As to conditions: 18-24 h, at 10 µM, stronger effect = lower value.
A short description of assay [3]: SK-BR-3 cell growth inhibitors, pilot screen, 24 h, human (AID 572).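 Note: compound exposure lasted between 18 and 24 h rather than exactly 24 h; 100% = carrier-treated control wells.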 As to conditions: SK-BR-3 viability, CellTiter-Glo luminescence, at 10 µM, stronger effect = lower value.
The nature of assay [4]: HUVEC growth inhibition – cell-based, human, primary screen (AID 575;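 active = viability at or below 30% in both replicate assays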;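 note: 100% = median of untreated cell wells with 0.1% DMSO on each plate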). As to conditions: HUVEC proliferation, CellTiter-Glo luminescence, 72 h; at 10 µM; stronger effect = lower value.
The nature of assay [5]: growth inhibitors of H69AR lung tumor, primary screen, human, duplicate replicates (AID 580;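 active = viability at or under a set limit in both replicates, limit being median viability minus 3 SD, cut at about 48% in these data, passing the limit was not always enough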;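 note: 100% = mean luminescence of untreated wells and 0% = no signal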). As to conditions: H69AR lung tumor cells viability, ATP luminescence, 72 h; at 10 µM; stronger effect = lower value.
The nature of assay [6]: reversal of MRP1-mediated doxorubicin resistance, pilot screen, H69AR cells, doxorubicin co-treatment (AID 601;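 active = viability loss from added drug above about 55%, and viability with drug at most 40%, in both replicates, limit read from the data, passing the limit was not always enough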). As to conditions: CellTiter-Glo, 72 h, at 10 µM; for differential viability (reversal): stronger effect = higher value.
A short description of assay [7]: 384-well plate pilot, post-Golgi transport modulator project, inhibition of yeast transport mutant growth (AID 636; in the data active = inhibition above about 31%). As to conditions: absorbance 615 nm, about 18 h, stronger effect = higher value.
The nature of assay [8]: growth suppression of yeast trafficking mutant, preliminary HTS, modulators of trafficking downstream of Golgi apparatus project, 1536-format plate, OD 615 nm (AID 637; in the data active = inhibition above about 30%). As to conditions: yeast transport mutant growth, absorbance 615 nm, 18 h; stronger effect = higher value.
The mark [9] stands for this setting: H69AR cells + 2 uM doxorubicin, measured here: viability with 2 uM doxorubicin, stronger effect = lower value.
Where [10] appears, read: H69AR cells, compound alone cytotoxicity.

Calls of active or inactive are those of the source.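 Rule for the calls, unless noted: active = viability at or below 10% of carrier control in both of two separate runs; inconclusive = viability at or below 10% in only one of the two runs; inactive = the rest.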

Chain of Receptor tyrosine-protein kinase erbB-2 (Homo sapiens) (P04626 whole entry, looked up): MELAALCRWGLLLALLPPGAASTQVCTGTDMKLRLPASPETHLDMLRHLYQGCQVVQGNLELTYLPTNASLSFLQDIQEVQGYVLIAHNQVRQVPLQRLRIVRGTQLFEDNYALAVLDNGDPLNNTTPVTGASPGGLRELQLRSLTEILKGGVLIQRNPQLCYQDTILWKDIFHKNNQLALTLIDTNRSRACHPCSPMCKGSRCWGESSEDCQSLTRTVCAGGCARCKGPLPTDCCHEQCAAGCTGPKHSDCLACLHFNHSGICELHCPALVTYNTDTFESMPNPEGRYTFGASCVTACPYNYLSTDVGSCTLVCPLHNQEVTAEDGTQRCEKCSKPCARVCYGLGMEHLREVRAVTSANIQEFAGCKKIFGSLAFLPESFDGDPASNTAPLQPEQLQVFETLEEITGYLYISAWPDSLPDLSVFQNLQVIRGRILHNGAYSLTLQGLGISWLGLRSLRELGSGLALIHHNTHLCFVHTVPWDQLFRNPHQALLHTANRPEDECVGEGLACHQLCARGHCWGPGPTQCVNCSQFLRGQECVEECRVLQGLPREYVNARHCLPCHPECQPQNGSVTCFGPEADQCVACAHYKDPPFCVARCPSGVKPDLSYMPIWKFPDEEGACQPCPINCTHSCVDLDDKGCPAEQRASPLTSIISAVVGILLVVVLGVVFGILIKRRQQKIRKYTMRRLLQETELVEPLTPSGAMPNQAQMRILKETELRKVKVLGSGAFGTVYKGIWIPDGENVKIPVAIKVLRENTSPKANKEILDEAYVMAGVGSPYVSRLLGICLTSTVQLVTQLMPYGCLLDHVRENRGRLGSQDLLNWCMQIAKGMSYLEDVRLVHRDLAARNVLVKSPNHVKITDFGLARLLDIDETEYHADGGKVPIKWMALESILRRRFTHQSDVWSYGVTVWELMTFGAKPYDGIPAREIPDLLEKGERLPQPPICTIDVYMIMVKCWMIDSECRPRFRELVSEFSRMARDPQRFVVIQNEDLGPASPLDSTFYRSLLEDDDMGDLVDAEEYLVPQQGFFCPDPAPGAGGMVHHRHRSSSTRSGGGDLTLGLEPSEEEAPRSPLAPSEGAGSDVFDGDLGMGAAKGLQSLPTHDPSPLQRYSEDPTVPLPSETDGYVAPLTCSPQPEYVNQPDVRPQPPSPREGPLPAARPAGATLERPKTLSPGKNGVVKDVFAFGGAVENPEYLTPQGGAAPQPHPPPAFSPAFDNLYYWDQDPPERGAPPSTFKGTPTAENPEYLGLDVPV

Take `CCOC(=O)CSc1nc2ccccc2n1CC(=O)N1CCN(c2ccccc2)CC1`: the viability in assay [1] was 93.5%; in assay [3], 93.5% (inactive); in assay [4], 87.2% (inactive); in assay [5], 89.9% (inactive); in assay [6] (setting [9]), 87.1%; in assay [6] (setting [10]), 89.9%. For the same compound, the Her2 level in assay [2] was 99.5% (inactive). Besides, the differential viability (reversal) in assay [6] (H69AR cells + 2 uM doxorubicin) is 2.73% (inactive). Moreover, the inhibition was -1.3% (inactive) in assay [7] and -4.92% (inactive) in assay [8].
Consider `CC(=O)N1CCc2cc(S(=O)(=O)CCC(=O)N3CCN(C(=O)c4ccco4)CC3)ccc21`, for which the viability is 99% in assay [1]; 99% (inactive) in assay [3]; 104% (inactive) in assay [4]; 98.2% (inactive) in assay [5]; 88.1% in assay [6] (setting [9]); 98.2% in assay [6] (setting [10]). For the same compound, the Her2 level in assay [2] was 88.5% (inactive). In addition, in assay [6] (H69AR cells + 2 uM doxorubicin), the differential viability (reversal) was 10.1% (inactive). For the same compound, the inhibition in assay [7] was -5.47% (inactive); in assay [8], 2.95% (inactive).
On to `COc1cccc(C2CC(c3ccccc3)n3ncnc3N2)c1` (stereo not given), for which the viability is 87% in assay [1]; 87% (inactive) in assay [3]; 93.5% (inactive) in assay [4]; 90.2% (inactive) in assay [5]; 80% in assay [6] (setting [9]); 90.2% in assay [6] (setting [10]). Further, the Her2 level in assay [2] was 112% (inactive). Moreover, the differential viability (reversal) in assay [6] (H69AR cells + 2 uM doxorubicin) was 10.2% (inactive). Moreover, the inhibition in assay [7] is 2.82% (inactive); in assay [8] it was 3.67% (inactive).
Consider `COc1ccccc1-c1cc(C(=O)Nc2cc(C)nn2-c2ccccc2)no1`, for which the viability is 89% in assay [1]; 89% (inactive) in assay [3]; 61% (inactive) in assay [4]; 15.5% (active) in assay [5]; 49.1% in assay [6] (setting [9]); 15.5% in assay [6] (setting [10]). The Her2 level in assay [2] is 81.5% (inactive). Also, the differential viability (reversal) in assay [6] (H69AR cells + 2 uM doxorubicin) is -33.6% (inactive). Also, the inhibition in assay [7] was 7.84% (inactive); in assay [8], -3.11% (inactive).
In the case of `CCOc1ccc(OCC)c(NC(=O)C2CCN(S(=O)(=O)c3cnc[nH]3)CC2)c1`, the viability in assay [1] was 95.5%; in assay [3], 95.5% (inactive); in assay [4], 96.2% (inactive); in assay [5], 111% (inactive); in assay [6] (setting [9]), 100%; in assay [6] (setting [10]), 111%. Moreover, the Her2 level in assay [2] is 99% (inactive). Besides, the differential viability (reversal) in assay [6] (H69AR cells + 2 uM doxorubicin) was 11.1% (inactive). Further, the inhibition is -2.37% (inactive) in assay [7] and -2.74% (inactive) in assay [8].
Regarding `CCN(CC)S(=O)(=O)c1ccc(C(=O)N2CCN=C2SCc2cccnc2)cc1`, the viability in assay [1] is 82.5%; in assay [3], 82.5% (inactive); in assay [4], 79.7% (inactive); in assay [5] it was 84.5% (inactive); in assay [6] (setting [9]), 88.5%; in assay [6] (setting [10]), 84.5%. The Her2 level in assay [2] was 95.5% (inactive). Besides, the differential viability (reversal) in assay [6] (H69AR cells + 2 uM doxorubicin) is -3.98% (inactive). Further, the values for the inhibition in assay [7] and in assay [8] were -3.38% (inactive) and -3.02% (inactive), respectively.
In the case of `CCCOC(=O)/C(C(N)=NCc1ccccc1)=C(\O)OCCC`, the viability in assay [1] was 82%; in assay [3], 82% (inactive); in assay [4] it was 82.6% (inactive); in assay [5], 88.8% (inactive); in assay [6] (setting [9]), 93.4%; in assay [6] (setting [10]), 88.8%. The Her2 level in assay [2] is 95% (inactive). Also, in assay [6] (H69AR cells + 2 uM doxorubicin), the differential viability (reversal) is -4.66% (inactive). For the same compound, the inhibition in assay [7] was 1.3% (inactive); in assay [8] it was -2.79% (inactive).
For `Nc1nc2n(n1)C(c1cccc(Cl)c1)CC(c1ccc(F)cc1)N2` (stereo not given), the viability in assay [1] is 86.5%; in assay [3], 86.5% (inactive); in assay [4] it was 106% (inactive); in assay [5], 100% (inactive); in assay [6] (setting [9]) it was 111%; in assay [6] (setting [10]), 100%. The Her2 level in assay [2] is 97.5% (inactive). Further, in assay [6] (H69AR cells + 2 uM doxorubicin), the differential viability (reversal) was -10.5% (inactive). Also, the results for the inhibition in assay [7] and in assay [8] were -5.47% (inactive) and -0.83% (inactive), respectively.
Take `CCOc1ccc2c(O)csc2c1`: the viability was 90.5% in assay [1]; 90.5% (inactive) in assay [3]; 96.2% (inactive) in assay [4]; 95.9% (inactive) in assay [5]; 93.7% in assay [6] (setting [9]); 95.9% in assay [6] (setting [10]). Also, in assay [2], the Her2 level is 116% (inactive). Further, in assay [6] (H69AR cells + 2 uM doxorubicin), the differential viability (reversal) was 2.28% (inactive). The inhibition in assay [7] was 0.13% (inactive); in assay [8], 2.17% (inactive).
`CCN1CCN(c2nc(-c3cccnc3)nc3ccccc23)CC1`: the viability in assay [1] was 89%; in assay [3], 89% (inactive); in assay [4], 101% (inactive); in assay [5], 88.6% (inactive); in assay [6] (setting [9]), 91.5%; in assay [6] (setting [10]), 88.6%. Also, in assay [2], the Her2 level is 94.5% (inactive). In assay [6] (H69AR cells + 2 uM doxorubicin), the differential viability (reversal) is -2.89% (inactive). Further, the inhibition in assay [7] was -3.16% (inactive); in assay [8], -0.63% (inactive).
Regarding `Cc1cc2ccccc2n1CCNC(=O)c1ccc(S(=O)(=O)N2CCOCC2)cc1`, the viability in assay [1] was 95.5%; in assay [3], 95.5% (inactive); in assay [4], 85% (inactive); in assay [5], 93% (inactive); in assay [6] (setting [9]), 97.8%; in assay [6] (setting [10]), 93%. The Her2 level in assay [2] was 90% (inactive). Further, the differential viability (reversal) in assay [6] (H69AR cells + 2 uM doxorubicin) is -4.87% (inactive). Also, the inhibition in assay [7] is -7.57% (inactive); in assay [8], 1.75% (inactive).
Turning to `O=C(NCCc1ccccc1)C1CCCN(S(=O)(=O)c2cccs2)C1` (stereo not given), the viability in assay [1] was 89%; in assay [3], 89% (inactive); in assay [4] it was 112% (inactive); in assay [5], 93.8% (inactive); in assay [6] (setting [9]), 86.7%; in assay [6] (setting [10]), 93.8%. Also, the Her2 level in assay [2] is 91% (inactive). Also, the differential viability (reversal) in assay [6] (H69AR cells + 2 uM doxorubicin) is 7.11% (inactive). The inhibition in assay [7] is 1.79% (inactive); in assay [8] it was -0.33% (inactive).
For `Cc1ccc2c(c1)CCCN2C(=O)C1CCCO1` (stereo not given), the viability in assay [1] was 101%; in assay [3] it was 101% (inactive); in assay [4], 99.3% (inactive); in assay [5], 108% (inactive); in assay [6] (setting [9]), 93.3%; in assay [6] (setting [10]), 108%. Moreover, the Her2 level in assay [2] is 100% (inactive). Further, the differential viability (reversal) in assay [6] (H69AR cells + 2 uM doxorubicin) is 14.6% (inactive). In addition, the inhibition was -1.97% (inactive) in assay [7] and -6.83% (inactive) in assay [8].
Take `CCCNC(=O)C1=C(C)C(=O)OC12CCC(C)CC2` (stereo not given): the viability in assay [1] is 94.5%; in assay [3] it was 94.5% (inactive); in assay [4], 87.2% (inactive); in assay [5] it was 95.3% (inactive); in assay [6] (setting [9]), 90.2%; in assay [6] (setting [10]), 95.3%. Also, in assay [2], the Her2 level was 102% (inactive). Moreover, the differential viability (reversal) in assay [6] (H69AR cells + 2 uM doxorubicin) was 5.14% (inactive). Also, the inhibition in assay [7] was 2.27% (inactive); in assay [8], 3.61% (inactive).
For `COCCOC(=O)c1cc(C(=O)c2cc(F)ccc2O)coc1=N`, the viability in assay [1] is 83.5%; in assay [3], 83.5% (inactive); in assay [4], 92% (inactive); in assay [5], 91.1% (inactive); in assay [6] (setting [9]), 95.1%; in assay [6] (setting [10]), 91.1%. For the same compound, the Her2 level in assay [2] was 82.5% (inactive). Also, the differential viability (reversal) in assay [6] (H69AR cells + 2 uM doxorubicin) is -3.97% (inactive). Also, the inhibition is -1.56% (inactive) in assay [7] and -5.08% (inactive) in assay [8].

The values are drawn from PubChem BioAssay.
